# Source: PubChem BioAssay (Center for Chemical Genomics, University of Michigan)
# Dicer processing = inhibitors of Dicer pre-microRNA processing, primary screen, biochemical, cat-ELCCA, chemiluminescence | Endoribonuclease Dicer (Homo sapiens), Q9UPY3 | cat-ELCCA pre-miR-21 Dicer processing; stronger effect = higher value | z-score at 25 µM | 6% of 47,000 active | AID 1347074, 2019; in the data active = z-score above about 3, passing the limit was not always enough;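 also: plate controls were vehicle for no effect and no enzyme for full effect; higher signal means more uncleaved substrate so more Dicer inhibition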
# Numbers without * were called inactive. This excerpt belongs to a sample that is enriched for hits.
SMILES,Dicer processing
Cc1c(-c2ccn[nH]2)sc2nc(C(F)(F)F)nn12,-3.27
Cc1nc2n(CCN3CCOCC3)c3ccccc3n2n1,1.19
NC(=S)N/N=C/c1c(Sc2ccc(Cl)cc2)nc2sccn12,0.34
N#Cc1nc(-c2ccc(Cl)cc2)oc1N1CCOCC1,3.68*
O=S(=O)(c1ccc(F)cc1)N1CCC(N2CCCC2)CC1,2.33
COc1ccc(Nc2n[nH]c3c2CCc2ccccc2-3)cc1,2.32
O=S(=O)(Nc1nc2ccccc2nc1NCCc1ccccc1)c1ccc(Cl)cc1,2.75
CC(C)S(=O)(=O)c1cscc1NC(=O)c1ccccc1Cl,-0.72
CN(C)c1ncnc(Oc2cccc(C(F)(F)F)c2)c1[N+](=O)[O-],-1.35
CCCN(C)S(=O)(=O)c1cccc2c(N)cccc12,-1.17
Cc1cccc(-c2noc(-c3ccc(C)cc3Cl)n2)c1,2.95
Cn1c(SCc2nc(-c3ccc(Br)cc3)no2)nnc1C1CCCCC1,0.8
Cn1cc(C(=O)c2ccc(Cl)cc2)cc1/C=C(\C#N)C(=O)c1ccco1,0.42
Cc1nn(C)c2ncc3c(=O)[nH]n(C)c3c12,0.49
CC1(C)CC(=O)c2cnc(NC(=O)CSCC(=O)Nc3cccc(F)c3)nc2C1,1.05
CC(=O)c1cnn(-c2ccccn2)c1C,-0.84
CC1(C)CC(=O)C2=C(C1)N=C1c3ccccc3C(=O)C1C2c1cccc(F)c1 (stereo unspecified),-0.56
O=c1oc2c(Cl)cc(NS(=O)(=O)c3ccccc3)cc2s1,11.3*
FC(F)(F)c1nc2ccccc2n1CCOc1ccccc1,6.57
COC(=O)C1=C(C)NC2=C(C(=O)c3ccccc32)C1c1ccc(-c2ccc(Cl)cc2)o1 (stereo unspecified),3.62*
CCOC(=O)COc1ccc2c(C)c(Cc3c(Cl)cccc3Cl)c(=O)oc2c1,3.32*
CCCCOc1ccc(N2C(=O)C3C4c5ccccc5C(CO)(c5ccccc54)C3C2=O)cc1 (stereo unspecified),3.34*
COc1ccc(C2Nc3ccccc3-c3cc(C)nn32)c(OC)c1 (stereo unspecified),0.44
CCCc1nn2c(=O)c(NC(=O)c3ccc(F)cc3)cnc2s1,-0.23
O=C(NC1CCCC1)c1cc2n(n1)C(C(F)(F)F)CC(c1ccccc1)N2 (stereo unspecified),-0.58
SMILES,Dicer processing
CC(O)CNC(=O)C(=O)NCC1CCCO1 (stereo unspecified),1.2
O=C(N/C(=N\N=C1CCCCC1)SCc1ccccc1)Nc1ccccc1,2.29
FC(F)(F)c1sc(-c2nc(-c3ccccc3)no2)cc1-c1ccccc1,0.96
CCOC(=O)/C(C#N)=C/c1cc(OC)cc(OC)c1,1.6
Cc1ccc(/C(O)=C2/C(=O)C(=O)N(CCN(C)C)C23C(=O)N(C)c2ccccc23)cc1 (stereo unspecified),1.63
O=C(CSc1nnc2scc(-c3ccccc3)n12)Nc1nsc(-c2ccccc2)n1,0.12
Nc1ccc(C(=O)O)c2c(C(=O)O)cccc12,-0.03
Oc1ccc2ccccc2c1CN1CCc2ccccc2C1,3.61*
Cn1ccnc1SCC(=O)Nc1ccc(F)c(F)c1,5.43
CC1CC(NC(=S)NC(=O)c2ccc(Cl)cc2Cl)CC(C)(C)C1 (stereo unspecified),-0.14
CC(=O)NNC(=S)Nc1cccc(F)c1,-1.19
Cc1ccc(S(=O)(=O)/C(C#N)=C/Nc2cc(C(F)(F)F)cc(C(F)(F)F)c2)cc1,3.66*
CN(C)CCC(=O)c1ccc2c(c1)OCCO2,-0.03
O=C(OCCN1CCCCC1)c1cccs1,3.7*
O=C(Cn1nnc(N2CCOCC2)n1)NNC(=S)Nc1ccc(F)cc1F,0.13
COc1cc(C(F)(F)F)nc2ccc(C)c(NC(=O)Nc3cc(Cl)cc(Cl)c3)c12,0.58
O=C(CSc1nc2ccccc2s1)N1CCc2ccccc21,1.4
CCOC(=O)C1=C(C)Nc2nnnn2C1c1ccc(OC)cc1OC (stereo unspecified),0.19
CCOC(=O)c1c(N)sc2c1CCN(C(=O)OCC)C2,1.32
COC(=O)c1sc(C(F)(F)F)c(-c2ccccc2)c1N,0.54
COc1ccc(C(Nc2ccccn2)c2c(O)ccc3ncccc23)cc1 (stereo unspecified),-0.1
CCCS(=O)(=O)c1c(S(=O)(=O)CCC)c2ccccn2c1C(=O)c1ccc(F)cc1,5.04*
Cc1nn(C)c(Sc2ccccc2NC(=O)C(Cl)Cl)c1[N+](=O)[O-],-0.27
Cn1c(=O)n(C)c2cc(S(=O)(=O)N3CCCC3)ccc21,3.45*
CCOC(=O)c1cnc2ccc(Cl)cc2c1Nc1ccc(N(C)C)cc1,3.84*
SMILES,Dicer processing
C=CCOC(=O)C1=C(C)NC2=C(C(=O)CCC2)C1c1cc(Br)c(O)c(OCC)c1 (stereo unspecified),2.74
COc1cccc(CNC(=S)SCC(=O)C(C)(C)C)c1,-0.47
Cc1ccc2onc(OC(=O)NC(C)C)c2c1,-0.78
CCOC(=O)CCS(=O)(=O)c1ccc(Cl)cc1,0.21
O=c1c(Oc2ccccc2Cl)c(C(F)(F)F)oc2cc(O)ccc12,3.26*
N#Cc1cc([N+](=O)[O-])ccc1Sc1nnc(NC(=O)c2ccc(Cl)c(Cl)c2)s1,-0.86
Cc1cc(C)nc(N2N=C(C(C)C)CC2=O)n1,-5.92
COC(=O)CSC1=C(C#N)C(c2ccc(O)c(OC)c2)CC(=O)N1 (stereo unspecified),-0.1
COc1ccccc1N1CC(C)(C)C(=O)NC1=S,6.22*
O=C(CSc1nnc2c(n1)[nH]c1ccccc12)Nc1nnc(-c2ccccc2)s1,-0.6
CC(=O)c1ccc2c(c1)C(C)C(=O)N2C (stereo unspecified),-0.7
O=S(=O)(c1ccc2c(c1)Cc1cc(S(=O)(=O)N3CCCCC3)ccc1-2)N1CCCCC1,-0.07
O=C(CCN(Cc1ccco1)S(=O)(=O)c1ccc(Cl)cc1)NNS(=O)(=O)c1cccs1,0.18
NS(=O)(=O)c1cc(Cl)c(Oc2ccc([N+](=O)[O-])cc2)c(Cl)c1,-0.22
CS(=O)c1scc2c1C(=O)CC(C)(C)C2 (stereo unspecified),-0.84
CC(C)OC(=O)c1cccc(C(=O)OC(C)C)n1,1.66
CCC1(c2cccc(OC(=O)Nc3ccc(OC(F)(F)F)cc3)c2)CCCCN(C)C1=O (stereo unspecified),3.82*
O=c1c(C(CN2CCOCC2)c2ccccc2)nc(-c2ccccc2)nn1CN1CCOCC1 (stereo unspecified),-0.3
O=c1c(Cc2ccc(Cl)c(Cl)c2)c(-c2ccccc2)sc2ccccc12,-0.98
Cn1c(-c2ccccc2)cn2cc(-c3ccccc3)nc12,8.7
O=S(=O)(Nc1ccc(N2CCCCC2)cc1)c1ccc(-c2cc(C(F)(F)F)on2)s1,4.9
Cc1nc2ccc(N3NOC=C3O)cc2s1,1.21
CCOC(=O)c1sc(=S)n(-c2ccc(Cl)cc2)c1C,0.39
O=C(Nc1ccccc1C(=O)O)OCC1c2ccccc2-c2ccccc21,5.23*
CCOC(=O)NNC(=S)Nc1ccccc1Cl,-0.07
SMILES,Dicer processing
Cc1onc(-c2ccccc2)c1C(=O)Nc1cc(C(F)(F)F)ccc1N1CCc2ccccc2C1,-0.98
Cc1ccc(-n2c(=O)[nH]c3c(sc4nc(C)cc(C)c43)c2=O)cc1,3.39*
O=C(CC1(O)C(=O)Nc2ccc(Br)cc21)c1ccccn1 (stereo unspecified),-1.02
Cc1cc(C)nc(Nc2nc3ccccc3[nH]2)n1,3.69*
Cc1ccc(OCc2nc(C#N)c(NCCCN(C)C)o2)cc1,2.22
COC(=S)NC(=O)/C=C/c1ccccc1,3.45*
O=c1c(OS(=O)(=O)Cc2ccccc2)c(-c2ccccc2)oc2ccccc12,-0.02
COc1cccc(C2N=C(N)Nc3nc4ccccc4n32)c1OC (stereo unspecified),-0.37
COc1ccc(C2CC(=O)C3=C(C2)NC(C)=C(C(=O)OCC(C)C)C3c2ccncc2)cc1 (stereo unspecified),0.73
Cc1cc(C)n2c(Br)c(CSc3nnnn3-c3ccccc3)nc2n1,4.24*
CC(CN(C)C)CN1c2ccccc2Sc2ccccc21 (stereo unspecified),0.42
